# Test results: the supplement of paper PMC12645437, “Orthogonal IMiD-Degron Pairs Induce Selective Protein Degradation in Cells” (ACS Chemical Biology, 2025)
# Whole data set: some 8,300 sequences, median “log2 fold change of degron read counts, EGFP-low vs EGFP+ sorted cells (limma voom), compound-induced degradation” near -1.1, cut for the highest 2% near 3.2. This excerpt belongs to a sample that is enriched for the highest values.
# T1: CRBN, Q96SW2
# T1 chain: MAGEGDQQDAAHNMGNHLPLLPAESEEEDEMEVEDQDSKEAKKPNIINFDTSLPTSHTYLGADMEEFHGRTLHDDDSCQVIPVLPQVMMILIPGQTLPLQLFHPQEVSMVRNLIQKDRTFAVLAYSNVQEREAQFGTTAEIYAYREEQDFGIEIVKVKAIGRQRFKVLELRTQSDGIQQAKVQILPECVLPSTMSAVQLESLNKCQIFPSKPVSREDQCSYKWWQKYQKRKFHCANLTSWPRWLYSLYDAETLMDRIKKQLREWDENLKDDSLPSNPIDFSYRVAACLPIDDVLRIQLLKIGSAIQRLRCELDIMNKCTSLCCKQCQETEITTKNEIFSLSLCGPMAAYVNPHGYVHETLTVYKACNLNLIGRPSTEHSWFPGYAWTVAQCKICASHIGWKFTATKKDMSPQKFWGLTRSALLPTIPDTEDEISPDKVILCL
# Biological target: T1, CRBN, Q96SW2
# Assay: log2 fold change of degron read counts, EGFP-low vs EGFP+ sorted cells (limma voom), compound-induced degradation; higher = more compound-induced degradation of the degron-EGFP fusion; degrons are variants of IKZF1/3 zinc finger 2; compound dose not given here
# Settings: Jurkat, 18 h
# Experimental: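 Pooled library of 8380 IKZF3 ZF2 degron mutants (positions 146-167 varied within the IKZF3 130-189 degron; only the varied core is printed, flanks not printed) fused to EGFP with IRES-mCherry, lentivirally expressed in Jurkat cells. mCherry+ cells were treated with one IMiD compound for 18 h (dose not stated) and FACS-sorted into EGFP-low and EGFP+ populations. Degron sequences were counted by NGS, and log2FC (EGFP-low vs EGFP+) was estimated by limma voom over 3 biological replicates.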
# [1] = compound: compound 19 (5-tert-butyl-thalidomide)
# [2] = compound: compound 22 (5-morpholino-thalidomide)
# [3] = compound: compound 33 (diphenyl IMiD analogue)
# 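Also: pooled lentiviral library of zinc finger degron-EGFP fusions in mCherry-positive Jurkat cells, FACS-sorted after compound exposure, with degron abundance counted by next-generation sequencing.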
Sequence,log2 fold change of degron read counts [1],log2 fold change of degron read counts [2],log2 fold change of degron read counts [3],log2 fold change of degron read counts (compound: thalidomide)
"FYCNICGAFFTQKGNLLRHIKL [46F_47Y_49N_50I_52G_53A_54F_55F_67L_, Q9UKT9]",1.22,1.41,0.651,-0.835
"FYCEQCGAEFTQKGNLLRHIKL [46F_47Y_49E_50Q_52G_53A_54E_55F_67L_, Q9UKT9]",-0.252,-0.709,-0.311,-2.41
"FHCPQCGACFTQKGNLLRHIKL [46F_47H_49P_50Q_52G_53A_54C_55F_67L_, Q9UKT9]",-0.735,-0.785,0.174,-1.82
"FKCPVCGAAFTQKGNLLRHIKL [46F_47K_49P_50V_52G_53A_54A_55F_67L_, Q9UKT9]",1.7,-0.2,-1.11,0.798
"FECEICGHPFTQKGNLLRHIKL [46F_47E_49E_50I_52G_53H_54P_55F_67L_, Q9UKT9]",-2.97,-3.81,-1.95,-1.68
"FWCPICGHKFTQKGNLLRHIKL [46F_47W_49P_50I_52G_53H_54K_55F_67L_, Q9UKT9]",-0.246,-0.231,-0.673,-0.717
"FFCPICGRWFTQKGNLLRHIKL [46F_47F_49P_50I_52G_53R_54W_55F_67L_, Q9UKT9]",1.04,1,-0.146,-0.692
"FVCEICGHPFTQKGNLLRHIKL [46F_47V_49E_50I_52G_53H_54P_55F_67L_, Q9UKT9]",-1.95,-1.66,-1.45,-0.105
"FFCEICGACFTQKGNLLRHIKL [46F_47F_49E_50I_52G_53A_54C_55F_67L_, Q9UKT9]",3.78,3.84,2.33,1.61
"FACEICGACFTQKGNLLRHIKL [46F_47A_49E_50I_52G_53A_54C_55F_67L_, Q9UKT9]",3.71,2.6,1.54,0.745
"FWCEICGACFTQKGNLLRHIKL [46F_47W_49E_50I_52G_53A_54C_55F_67L_, Q9UKT9]",3.85,3.79,2.77,1.16
"FHCEICGACFTQKGNLLRHIKL [46F_47H_49E_50I_52G_53A_54C_55F_67L_, Q9UKT9]",2.97,2.54,1.42,0.134
"FLCEICGACFTQKGNLLRHIKL [46F_47L_49E_50I_52G_53A_54C_55F_67L_, Q9UKT9]",1.19,-0.209,1.6,1.57
"FNCEICGACFTQKGNLLRHIKL [46F_47N_49E_50I_52G_53A_54C_55F_67L_, Q9UKT9]",2.72,0.812,0.513,0.0996
"FICEICGACFTQKGNLLRHIKL [46F_47I_49E_50I_52G_53A_54C_55F_67L_, Q9UKT9]",-0.122,2.02,2.45,2.64
"FECNQCGHIFTQKGNLLRHIKL [46F_47E_49N_50Q_52G_53H_54I_55F_67L_, Q9UKT9]",-3.19,-3.02,-3.5,-3.26
"FVCEICGRMFTQKGNLLRHIKL [46F_47V_49E_50I_52G_53R_54M_55F_67L_, Q9UKT9]",-2.37,-1.56,-0.324,-0.297
"FHCEICGHNFTQKGNLLRHIKL [46F_47H_49E_50I_52G_53H_54N_55F_67L_, Q9UKT9]",-2.97,-3.92,-2.88,-3.29
